{"source": "PubChem BioAssay (EPA / NIEHS)", "key": {"[1]": {"target": "Retinoic acid receptor alpha (Homo sapiens) (UniProt P10276)", "sequence (P10276 whole entry, looked up, the tested form may be a part)": "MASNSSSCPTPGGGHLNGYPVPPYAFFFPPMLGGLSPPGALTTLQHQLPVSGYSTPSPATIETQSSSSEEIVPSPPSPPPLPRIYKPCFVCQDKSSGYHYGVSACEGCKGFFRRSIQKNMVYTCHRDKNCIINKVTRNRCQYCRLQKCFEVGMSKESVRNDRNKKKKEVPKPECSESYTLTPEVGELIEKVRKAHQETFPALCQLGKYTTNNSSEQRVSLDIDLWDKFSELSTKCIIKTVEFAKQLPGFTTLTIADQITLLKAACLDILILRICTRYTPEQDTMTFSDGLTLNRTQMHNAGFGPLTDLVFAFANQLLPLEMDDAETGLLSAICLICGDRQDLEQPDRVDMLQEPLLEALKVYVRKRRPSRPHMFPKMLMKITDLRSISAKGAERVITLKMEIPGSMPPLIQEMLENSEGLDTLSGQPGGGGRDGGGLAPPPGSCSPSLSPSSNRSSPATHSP", "experiment": "ATG_RARa_TRANS: Attagene TRANS-FACTORIAL HepG2 Assay for human Retinoic Acid Receptor alpha (RARa) (AID 2283005)", "method_in_brief": "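Reporter transcripts, measured by RT-PCR with fluorescent labeling and capillary electrophoresis after 24 h dosing, reflect activity of an exogenous human RARa–GAL4 fusion in transiently transfected HepG2. Fitted for increase relative to DMSO.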"}, "[2]": {"target": "Nuclear receptor subfamily 1 group I member 2 (Homo sapiens) (UniProt O75469)", "sequence (O75469 whole entry, looked up, the tested form may be a part)": "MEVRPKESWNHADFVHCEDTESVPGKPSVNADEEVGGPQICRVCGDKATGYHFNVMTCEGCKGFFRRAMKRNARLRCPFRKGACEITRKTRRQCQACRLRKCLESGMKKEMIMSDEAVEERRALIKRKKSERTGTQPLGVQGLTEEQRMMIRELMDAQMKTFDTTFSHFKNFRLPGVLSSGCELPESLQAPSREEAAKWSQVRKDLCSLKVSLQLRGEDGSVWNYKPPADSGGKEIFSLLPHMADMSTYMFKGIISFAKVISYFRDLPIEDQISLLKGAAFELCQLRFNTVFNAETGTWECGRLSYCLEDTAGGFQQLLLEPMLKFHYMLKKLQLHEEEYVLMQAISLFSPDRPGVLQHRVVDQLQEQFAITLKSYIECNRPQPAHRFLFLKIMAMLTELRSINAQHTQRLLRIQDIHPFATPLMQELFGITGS", "experiment": "ATG_PXR_TRANS: Attagene TRANS-FACTORIAL HepG2 Assay for human Pregnane X Receptor (PXR) (AID 2283008)", "method_in_brief": "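Transactivation by exogenous PXR–GAL4 fusion measured as reporter transcript induction after 24 h compound treatment of transfected human HepG2 cells. Read-out via RT-PCR and capillary electrophoresis of labelled fragments, fitted upward relative to DMSO.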"}, "[3]": {"target": "human Retinoic Acid Receptor gamma (RARg), RARG (gene 5916) (UniProt P13631)", "sequence (P13631 whole entry, looked up, the tested form may be a part)": "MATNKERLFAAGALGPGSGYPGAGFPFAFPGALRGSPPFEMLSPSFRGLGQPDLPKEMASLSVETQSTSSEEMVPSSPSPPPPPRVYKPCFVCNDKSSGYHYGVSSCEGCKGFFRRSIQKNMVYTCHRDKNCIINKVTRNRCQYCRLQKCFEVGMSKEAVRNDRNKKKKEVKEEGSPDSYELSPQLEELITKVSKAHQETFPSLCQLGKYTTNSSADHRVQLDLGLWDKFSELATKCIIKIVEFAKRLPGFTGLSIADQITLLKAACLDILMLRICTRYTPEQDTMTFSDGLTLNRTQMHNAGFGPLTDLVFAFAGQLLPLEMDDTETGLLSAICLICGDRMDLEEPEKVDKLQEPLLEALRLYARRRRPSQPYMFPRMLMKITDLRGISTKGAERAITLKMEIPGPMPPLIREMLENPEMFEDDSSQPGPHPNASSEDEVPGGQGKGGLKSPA", "experiment": "ATG_RARg_TRANS: Attagene TRANS-FACTORIAL HepG2 Assay for human Retinoic Acid Receptor gamma (RARg) (AID 2283009)", "method_in_brief": "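Readout: reporter transcript levels via RT-PCR, 6-FAM primer-extension labelling, HpaI digestion and capillary electrophoresis. Cells: HepG2 carrying transfected RARg-GAL4 chimera plus UAS reporter set. Dosing 24 h; DMSO negative control.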"}, "[4]": {"target": "human RAR-related Orphan Receptor beta (RORb), RORB (gene 6096) (UniProt Q92753)", "sequence (Q92753 whole entry, looked up, the tested form may be a part)": "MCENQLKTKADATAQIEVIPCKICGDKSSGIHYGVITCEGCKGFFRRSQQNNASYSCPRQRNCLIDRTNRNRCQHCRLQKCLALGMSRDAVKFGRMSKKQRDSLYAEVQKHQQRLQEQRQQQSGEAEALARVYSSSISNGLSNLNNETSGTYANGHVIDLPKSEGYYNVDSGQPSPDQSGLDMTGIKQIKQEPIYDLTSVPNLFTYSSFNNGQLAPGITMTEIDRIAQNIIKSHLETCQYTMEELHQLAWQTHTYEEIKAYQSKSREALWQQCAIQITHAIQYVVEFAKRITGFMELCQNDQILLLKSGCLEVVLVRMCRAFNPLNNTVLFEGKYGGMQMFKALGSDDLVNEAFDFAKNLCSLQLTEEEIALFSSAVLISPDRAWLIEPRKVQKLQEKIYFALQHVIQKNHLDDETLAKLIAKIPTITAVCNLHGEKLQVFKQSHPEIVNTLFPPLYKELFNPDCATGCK", "experiment": "ATG_RORb_TRANS: Attagene TRANS-FACTORIAL HepG2 Assay for human RAR-related Orphan Receptor beta (RORb) (AID 2283010)", "method_in_brief": "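HepG2, transient MRTU transfection (GAL4-UAS reporters, exogenous NR-Gal4 chimeras); 24 h compound exposure; total RNA → RT-PCR → 6-FAM primer extension → HpaI digest → CE fluorescence. Positive direction vs DMSO baseline.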"}, "[5]": {"target": "Peroxisome proliferator-activated receptor gamma (Homo sapiens) (UniProt P37231)", "sequence (P37231 whole entry, looked up, the tested form may be a part)": "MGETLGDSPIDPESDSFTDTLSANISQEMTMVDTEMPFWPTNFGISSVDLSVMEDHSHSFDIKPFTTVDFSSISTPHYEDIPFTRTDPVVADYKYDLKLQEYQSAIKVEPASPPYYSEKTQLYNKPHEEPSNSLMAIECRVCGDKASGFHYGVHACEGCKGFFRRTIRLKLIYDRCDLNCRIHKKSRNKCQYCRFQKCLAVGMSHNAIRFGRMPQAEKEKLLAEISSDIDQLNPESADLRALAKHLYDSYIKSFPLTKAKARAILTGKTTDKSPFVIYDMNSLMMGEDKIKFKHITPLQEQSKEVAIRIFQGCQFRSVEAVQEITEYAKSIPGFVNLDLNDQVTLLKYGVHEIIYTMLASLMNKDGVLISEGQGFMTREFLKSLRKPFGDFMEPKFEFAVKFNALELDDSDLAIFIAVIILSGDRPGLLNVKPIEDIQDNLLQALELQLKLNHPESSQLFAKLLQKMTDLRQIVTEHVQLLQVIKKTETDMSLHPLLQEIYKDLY", "experiment": "ATG_PPARg_TRANS: Attagene TRANS-FACTORIAL HepG2 Assay for human Peroxisome Proliferator-activated Receptor-gamma (PPARg) (AID 2283007)", "method_in_brief": "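HepG2 cells are transiently transfected with GAL4-UAS reporter units driven by chimeric NR-Gal4 fusions and dosed for 24 h. Reporter mRNA is quantified by RT-PCR, 6-FAM labelling, HpaI digestion and capillary electrophoresis. Induction is scored against DMSO.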"}}, "note": "Records with an inconclusive call do not appear. Active and inactive are the calls of the source. Rule for the calls: active = hit-call score of the fitted dose curve at least 0.9, where 1 is the maximum; inconclusive = response in the unintended direction; inactive = score below 0.9."}
{"smiles": "CS(C)=O", "values": [{"measurement": "outcome", "setting": "[1]", "value": "inactive"}, {"measurement": "outcome", "setting": "[2]", "value": "inactive"}, {"measurement": "outcome", "setting": "[3]", "value": "inactive"}, {"measurement": "outcome", "setting": "[4]", "value": "inactive"}]}
{"smiles": "CCCCCC(C)=O", "values": [{"measurement": "outcome", "setting": "[5]", "value": "inactive"}, {"measurement": "outcome", "setting": "[2]", "value": "inactive"}]}
{"smiles": "CCOc1ccccc1O", "values": [{"measurement": "outcome", "setting": "[1]", "value": "inactive"}, {"measurement": "outcome", "setting": "[5]", "value": "inactive"}, {"measurement": "outcome", "setting": "[2]", "value": "inactive"}, {"measurement": "outcome", "setting": "[4]", "value": "inactive"}]}
{"smiles": "CCCC(=O)C(CC)Sc1ccoc1C", "note": "(stereo not given)", "values": [{"measurement": "AC50", "setting": "[5]", "value": "33.6 µM (active)"}, {"measurement": "AC50", "setting": "[2]", "value": "9.72 µM (active)"}]}
{"smiles": "Cc1ccc(-c2ccccc2)cc1", "values": [{"measurement": "outcome", "setting": "[2]", "value": "inactive"}, {"measurement": "outcome", "setting": "[4]", "value": "inactive"}]}
{"smiles": "CN(C)CCOc1ccc(/C(=C(/CCCl)c2ccccc2)c2ccccc2)cc1", "values": [{"measurement": "outcome", "setting": "[2]", "value": "inactive"}, {"measurement": "outcome", "setting": "[3]", "value": "inactive"}]}
{"smiles": "OCCOCCN1CCN(C2=Nc3ccccc3Sc3ccccc32)CC1", "values": [{"measurement": "AC50", "setting": "[2]", "value": "5.77 µM (active)"}, {"measurement": "outcome", "setting": "[3]", "value": "inactive"}]}
{"smiles": "COC(=O)c1ccc(C)cc1C1=NC(C)(C(C)C)C(=O)N1", "note": "(stereo not given) (tested in a mixture with another compound)", "values": [{"measurement": "outcome", "setting": "[1]", "value": "inactive"}, {"measurement": "outcome", "setting": "[2]", "value": "inactive"}]}
{"smiles": "CC(C)CCOC(=O)c1ccccc1", "values": [{"measurement": "outcome", "setting": "[2]", "value": "inactive"}, {"measurement": "outcome", "setting": "[4]", "value": "inactive"}]}
{"smiles": "COc1cccc(OC)c1O", "values": [{"measurement": "outcome", "setting": "[2]", "value": "inactive"}]}
{"smiles": "CC(C)=CCCC(C)CCOC=O", "note": "(stereo not given)", "values": [{"measurement": "outcome", "setting": "[2]", "value": "inactive"}]}
{"smiles": "CCCC(=O)OCCc1ccccc1", "values": [{"measurement": "outcome", "setting": "[2]", "value": "inactive"}, {"measurement": "outcome", "setting": "[4]", "value": "inactive"}]}
{"smiles": "CCOC(=O)C1OC1c1ccccc1", "note": "(stereo not given)", "values": [{"measurement": "outcome", "setting": "[5]", "value": "inactive"}, {"measurement": "outcome", "setting": "[2]", "value": "inactive"}]}
{"smiles": "CC1=CC[C@@]23C[C@@H]1C(C)(C)[C@@H]2CC[C@H]3C", "values": [{"measurement": "outcome", "setting": "[5]", "value": "inactive"}, {"measurement": "outcome", "setting": "[2]", "value": "inactive"}, {"measurement": "outcome", "setting": "[4]", "value": "inactive"}]}
{"smiles": "O=CCc1ccccc1", "values": [{"measurement": "AC50", "setting": "[5]", "value": "22.9 µM (active)"}, {"measurement": "AC50", "setting": "[2]", "value": "13.1 µM (active)"}, {"measurement": "outcome", "setting": "[3]", "value": "inactive"}, {"measurement": "outcome", "setting": "[4]", "value": "inactive"}]}
{"smiles": "C=C[Si]1(C)O[Si](C)(C=C)O[Si](C)(C=C)O[Si](C)(C=C)O1", "note": "(stereo not given)", "values": [{"measurement": "outcome", "setting": "[5]", "value": "inactive"}, {"measurement": "AC50", "setting": "[2]", "value": "4.48 µM (active)"}]}
{"smiles": "O=C(O)COCC(=O)O", "values": [{"measurement": "outcome", "setting": "[1]", "value": "inactive"}, {"measurement": "outcome", "setting": "[2]", "value": "inactive"}, {"measurement": "outcome", "setting": "[4]", "value": "inactive"}]}
{"smiles": "COc1ccccc1[N+](=O)[O-]", "values": [{"measurement": "outcome", "setting": "[2]", "value": "inactive"}, {"measurement": "outcome", "setting": "[4]", "value": "inactive"}]}
{"smiles": "C=C1CC[C@H](O)C/C1=C/C=C1\\CCC[C@]2(C)[C@@H]([C@H](C)/C=C/[C@H](C)C(C)C)CC[C@@H]12", "values": [{"measurement": "outcome", "setting": "[5]", "value": "inactive"}, {"measurement": "AC50", "setting": "[2]", "value": "3.81 µM (active)"}]}
{"smiles": "Nc1ccc2c(O)cc(S(=O)(=O)O)cc2c1", "values": [{"measurement": "outcome", "setting": "[5]", "value": "inactive"}, {"measurement": "outcome", "setting": "[2]", "value": "inactive"}, {"measurement": "outcome", "setting": "[3]", "value": "inactive"}, {"measurement": "outcome", "setting": "[4]", "value": "inactive"}]}
{"smiles": "Cc1ccc(N)c(S(=O)(=O)O)c1", "values": [{"measurement": "outcome", "setting": "[5]", "value": "inactive"}, {"measurement": "outcome", "setting": "[2]", "value": "inactive"}]}
{"smiles": "CC(=O)NCCO", "values": [{"measurement": "outcome", "setting": "[2]", "value": "inactive"}, {"measurement": "outcome", "setting": "[3]", "value": "inactive"}, {"measurement": "outcome", "setting": "[4]", "value": "inactive"}]}
{"smiles": "CCCCCCCCN1CCCC1=O", "values": [{"measurement": "AC50", "setting": "[2]", "value": "7.53 µM (active)"}, {"measurement": "outcome", "setting": "[3]", "value": "inactive"}]}
{"smiles": "O=P(O)(O)O", "values": [{"measurement": "outcome", "setting": "[4]", "value": "inactive"}]}
{"smiles": "CCCC(=O)c1ccccc1", "values": [{"measurement": "outcome", "setting": "[5]", "value": "inactive"}, {"measurement": "outcome", "setting": "[2]", "value": "inactive"}, {"measurement": "outcome", "setting": "[4]", "value": "inactive"}]}
{"smiles": "C=Cc1ccc(C)cc1", "values": [{"measurement": "outcome", "setting": "[5]", "value": "inactive"}, {"measurement": "outcome", "setting": "[2]", "value": "inactive"}]}
{"smiles": "C1CCCCC1", "values": [{"measurement": "outcome", "setting": "[2]", "value": "inactive"}, {"measurement": "outcome", "setting": "[4]", "value": "inactive"}]}
{"smiles": "O=[N+]([O-])c1cccc(Cl)c1", "values": [{"measurement": "outcome", "setting": "[3]", "value": "inactive"}]}
{"smiles": "CCCCC1(COC(=O)CCC(=O)O)C(=O)N(c2ccccc2)N(c2ccccc2)C1=O", "values": [{"measurement": "outcome", "setting": "[5]", "value": "inactive"}, {"measurement": "AC50", "setting": "[2]", "value": "28 µM (active)"}]}
{"smiles": "Nc1ccn([C@H]2CS[C@@H](CO)O2)c(=O)n1", "values": [{"measurement": "outcome", "setting": "[3]", "value": "inactive"}]}
{"smiles": "CCCCC(CC)(CO)CO", "values": [{"measurement": "outcome", "setting": "[2]", "value": "inactive"}]}
{"smiles": "CC(C)(C)c1ccc(C(=O)O)cc1", "values": [{"measurement": "outcome", "setting": "[5]", "value": "inactive"}, {"measurement": "outcome", "setting": "[2]", "value": "inactive"}]}
